Measured values from PubChem BioAssay AID1224921 (Broad Institute, 2016).
The whole screen tested about 1,400 compounds, of which about 350 (25%) were called active. Not shown: some 2% with an inconclusive outcome. How the calls were made is not given here. These entries were drawn from the full list. Potency and affinity values are given separately.

Assay: C. difficile growth inhibition, confirmation, 4-point retest (AID 1224921);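 further: plate controls were DMSO wells for no effect and levofloxacin 16 µg/mL wells for full effect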
Conditions: Clostridioides difficile clinical isolate growth, OD600, 24 h, hits give low values; at 30 µM unless noted

| Structure (SMILES) | max activity |
| --- | --- |
| CN1CCN(C(=O)C[C@@H]2C[C@@H]3c4cc(NC(=O)Nc5ccc(C(F)(F)F)cc5)ccc4O[C@@H]3[C@H](CO)O2)CC1 | 30.1% (inactive) |
| Cc1ccccc1-c1ccc2c(c1)O[C@@H](CN(C)Cc1ccncc1)[C@H](C)CN([C@@H](C)CO)S2(=O)=O | 33.1% (inactive) |
| CCNC(=O)C[C@@H]1CC[C@H](NC(=O)C2CC2)[C@@H](CO)O1 | -9.17% (inactive) |
| O=C(NCC[C@@H]1CC[C@H](NC(=O)C2CCCCC2)[C@@H](CO)O1)Nc1ccc(Cl)cc1 | 16.1% [at 8 µM] (inactive) |
| O=C(NCC[C@H]1CC[C@@H](NC(=O)C2CCCCC2)[C@@H](CO)O1)Nc1ccc(Cl)cc1 | 15.3% [at 8 µM] (inactive) |
| O=C(Nc1ccc2c(c1)OCO2)N[C@H]1CC[C@H](CCNC(=O)C2CC2)O[C@@H]1CO | -10.4% [at 1.95 µM] (inactive) |
| C[C@@H]1CN([C@@H](C)CO)S(=O)(=O)c2ccc(C#CC3CC3)cc2O[C@H]1CN(C)Cc1ccncc1 | 53.6% (inactive) |
| C[C@@H]1CN([C@@H](C)CO)S(=O)(=O)c2ccc(C3=CCCC3)cc2O[C@H]1CN(C)Cc1ccncc1 | 8.26% (inactive) |
| CCCN1[C@@H]2c3ccc(/C=C/c4ccccc4)c(=O)n3C[C@H]1[C@H](CO)[C@H]2C(=O)NCC1CC1 | 3.29% (inactive) |
| O=C(Nc1ccc2c(c1)[C@@H]1C[C@H](CC(=O)N3CCc4ccccc4C3)O[C@H](CO)[C@@H]1O2)NC1CCCC1 | -11.8% (inactive) |
| CC(C)[C@H](C)NC(=O)N(C)C[C@@H]1OCc2ccccc2-c2ccccc2C(=O)N([C@H](C)CO)C[C@H]1C | -14.1% [at 8 µM] (inactive) |
| CCC(=O)Nc1ccc2c(c1)C(=O)N(C)C[C@H](OC)[C@@H](C)CN(C(=O)CN1CCOCC1)[C@H](C)CO2 | -15.4% [at 1.95 µM] (inactive) |
| CCCNC(=O)Nc1ccc2c(c1)C(=O)N(C)C[C@@H](OC)[C@H](C)CN(CCC(F)(F)F)[C@@H](C)CO2 | 17.1% (inactive) |
| CO[C@@H]1CN(C)C(=O)c2cc(NC(=O)c3cccc(F)c3)ccc2OC[C@H](C)N(C(C)=O)C[C@H]1C | -16.4% [at 0.5 µM] (inactive) |
| CCCN1C[C@H](C)[C@@H](OC)CN(C)C(=O)c2cc(NC(=O)Nc3ccccc3F)ccc2OC[C@H]1C | -17.1% [at 8 µM] (inactive) |
| Cc1noc(C)c1NC(=O)N[C@H]1CC[C@@H](CC(=O)Nc2ccc(-c3ccccc3)cc2)O[C@@H]1CO | 28.3% [at 35 µM] (inactive) |
| O=C(O)C[C@H]1C[C@@H]2c3cc(NC(=O)c4ccc5c(c4)OCO5)ccc3O[C@@H]2[C@H](CO)O1 | -10.2% [at 0.5 µM] (inactive) |
| CCNC(=O)C[C@H]1CC[C@H](NC(=O)C2CC2)[C@@H](CO)O1 | -15.8% [at 8 µM] (inactive) |
| CCNC(=O)C[C@H]1CC[C@@H](NC(=O)C2CC2)[C@H](CO)O1 | -5.49% [at 1.95 µM] (inactive) |
| CO[C@@H]1CN(C)C(=O)c2ccc(NC(=O)Nc3cccc(Cl)c3)cc2OC[C@@H](C)N(C(=O)Nc2c(C)noc2C)C[C@H]1C | -7.11% [at 0.5 µM] (inactive) |
| C[C@@H]1CN([C@@H](C)CO)S(=O)(=O)c2ccc(C3=CCCCC3)cc2O[C@@H]1CN(C)Cc1ccncc1 | 54.5% (inactive) |
| CCS(=O)(=O)Nc1ccc2c(c1)C(=O)N(C)C[C@H](OC)[C@@H](C)CN(C(C)=O)[C@@H](C)CO2 | -9.47% [at 1.95 µM] (inactive) |

| Structure (SMILES) | max activity |
| --- | --- |
| CO[C@@H]1CN(C)C(=O)c2cc(NC(C)=O)ccc2OC[C@H](C)N(Cc2nccs2)C[C@H]1C | 10.1% (inactive) |
| CO[C@H]1CN(C)C(=O)c2cc(NC(C)=O)ccc2OC[C@H](C)N(CC2CCCCC2)C[C@H]1C | 16.4% (inactive) |
| C[C@@H]1CN([C@H](C)CO)S(=O)(=O)c2ccc(C#CC3(O)CCCC3)cc2O[C@@H]1CN(C)C(=O)Nc1ccc(F)cc1 | 21.5% (inactive) |
| O=C(C[C@@H]1C=C[C@@H](NC(=O)Cc2cccnc2)[C@H](CO)O1)Nc1ccccc1 | -12.6% (inactive) |
| COc1ccccc1S(=O)(=O)N[C@@H]1C=C[C@H](CC(=O)N2CCCCC2)O[C@H]1CO | -12.3% [at 8 µM] (inactive) |
| O=C(C[C@@H]1C[C@H]2c3cc(NC(=O)Nc4ccccc4)ccc3O[C@H]2[C@@H](CO)O1)NC1CCCC1 | -18% (inactive) |
| Cc1ccc(-c2ccc3c(c2)O[C@H](CN(C)Cc2cccnc2)[C@H](C)CN([C@@H](C)CO)S3(=O)=O)cc1 | 32.9% (inactive) |
| CC(=O)N(C)C[C@@H]1Oc2ncc(C#Cc3ccc(F)cc3)cc2C(=O)N([C@H](C)CO)C[C@H]1C | 21.7% (inactive) |
| CO[C@H]1CN(C)C(=O)c2ccc(NC(=O)Nc3cccc(Cl)c3)cc2OC[C@H](C)NC[C@@H]1C | -12.1% [at 8 µM] (inactive) |
| CO[C@H]1CN(C)C(=O)c2ccc(NC(=O)Nc3cccc(Cl)c3)cc2OC[C@@H](C)NC[C@@H]1C | 37.7% (inactive) |
| C[C@@H]1CN([C@H](C)CO)C(=O)c2cc(NC(=O)CCCN(C)C)ccc2O[C@@H](C)CCCCO[C@@H]1CN(C)Cc1ccc(C(F)(F)F)cc1 | 6.03% [at 35 µM] (inactive) |
| C[C@@H]1CN([C@H](C)CO)C(=O)c2cc(NC(=O)Nc3cccc4ccccc34)ccc2O[C@@H](C)CCCCO[C@H]1CN(C)C(=O)c1ccccc1 | 24.4% (inactive) |
| CO[C@@H]1CN(C)C(=O)c2ccc(NC(C)=O)cc2OC[C@@H](C)N(C(=O)CN(C)C)C[C@H]1C | -8.17% (inactive) |
| CCCC(=O)Nc1ccc2c(c1)C(=O)N(C)C[C@@H](OC)[C@@H](C)CN(Cc1ccc(F)cc1)[C@H](C)CO2 | 20.9% (inactive) |
| COc1ccc(-c2cnc3c(c2)C(=O)N([C@H](C)CO)C[C@H](C)[C@@H](CN(C)Cc2ccc(C(=O)O)cc2)O3)cc1 | -17.6% [at 2.1 µM] (inactive) |
| CO[C@H]1CN(C)C(=O)c2cc(NC(=O)c3nc4ccccc4s3)ccc2OC[C@H](C)N(Cc2ccncc2)C[C@@H]1C | 20% (inactive) |
| CCC(=O)N1C[C@@H](C)[C@@H](OC)CN(C)C(=O)c2ccc(NC(=O)Nc3ccccc3)cc2OC[C@H]1C | -13.3% [at 1.95 µM] (inactive) |
| COCC(=O)N(C)C[C@H]1Oc2cc(C#Cc3ccccc3)ccc2S(=O)(=O)N([C@H](C)CO)C[C@H]1C | 35.4% (inactive) |
| CCS(=O)(=O)Nc1ccc2c(c1)C(=O)N(C)C[C@@H](OC)[C@@H](C)CN(CC1CCCC1)[C@@H](C)CO2 | -10.9% [at 0.5 µM] (inactive) |
| Cc1ccc(-c2ccc3c(c2)O[C@@H](CN(C)Cc2cccnc2)[C@@H](C)CN([C@H](C)CO)S3(=O)=O)cc1 | 26.8% (inactive) |
| CN1CCN(C(=O)C[C@@H]2C[C@@H]3c4cc(NC(=O)Cc5ccncc5)ccc4O[C@@H]3[C@H](CO)O2)CC1 | 13.2% (inactive) |
| O=C(N[C@@H]1C=C[C@@H](CC(=O)N2CCOCC2)O[C@@H]1CO)c1cccc(F)c1 | -15.3% [at 1.95 µM] (inactive) |

| Structure (SMILES) | max activity |
| --- | --- |
| C[C@H](CO)N1C[C@H](C)[C@H](CN(C)C(=O)Nc2ccc(F)cc2)Oc2ncc(-c3cc4ccccc4o3)cc2C1=O | 26.1% (inactive) |
| COc1ccccc1S(=O)(=O)N[C@H]1C=C[C@@H](CC(=O)N2CCCCC2)O[C@H]1CO | -12.3% (inactive) |
| COc1ccc(CNC(=O)C[C@H]2C[C@@H]3c4cc(NC(=O)NC5CCCC5)ccc4O[C@@H]3[C@@H](CO)O2)cc1 | -9.75% (inactive) |
| CO[C@@H]1CN(C)C(=O)c2ccc(NC(=O)C3CCCC3)cc2OC[C@@H](C)NC[C@@H]1C | -1.17% [at 1.95 µM] (inactive) |
| CO[C@H]1CN(C)C(=O)c2ccc(NC(=O)C3CCCCC3)cc2OC[C@H](C)N(Cc2nccs2)C[C@H]1C | 21.8% [at 8 µM] (inactive) |
| C[C@@H]1CN([C@H](C)CO)C(=O)c2ccccc2-c2ccccc2CO[C@H]1CN(C)S(=O)(=O)c1ccsc1 | 29% (inactive) |
| C[C@@H]1CN([C@H](C)CO)C(=O)Cc2cc(NS(C)(=O)=O)ccc2O[C@H]1CN(C)Cc1ccccc1 | 15.9% (inactive) |
| COc1ccc(-c2ccc([C@H]3[C@H](C#N)N(C(=O)NC4CCCC4)[C@H]3CO)cc2)cc1 | 36.8% [at 9 µM] (inactive) |
| CO[C@H]1CN(C)C(=O)c2cc(NC(=O)c3cccc(F)c3)ccc2OC[C@H](C)N(C(C)=O)C[C@H]1C | -6.58% (inactive) |
| Cc1nn(C)cc1NC(=O)C[C@@H]1CC[C@@H]2[C@@H](COc3ccc(NC(=O)Nc4cccc(Cl)c4)cc3C(=O)N2C)O1 | 10.1% (inactive) |
| Cc1ccccc1-c1ccc2c(c1)O[C@H](CN(C)Cc1ccncc1)[C@@H](C)CN([C@H](C)CO)S2(=O)=O | 13.6% (inactive) |
| CCC(=O)Nc1ccc2c(c1)OC[C@H](C)N(CC1CCCCC1)C[C@H](C)[C@@H](OC)CN(C)C2=O | 33.6% (inactive) |
| COCC(=O)Nc1ccc2c(c1)OC[C@@H](C)N(Cc1ccccc1F)C[C@@H](C)[C@@H](OC)CN(C)C2=O | -4.19% (inactive) |
| C[C@@H]1CN([C@H](C)CO)C(=O)c2ccccc2-c2ccccc2CO[C@@H]1CN(C)C(=O)CCN(C)C | -7.59% [at 2.1 µM] (inactive) |
| Cc1ccc(S(=O)(=O)Nc2ccc3c(c2)C(=O)N([C@@H](C)CO)C[C@@H](C)[C@H](CN(C)C)OCCCC[C@H](C)O3)cc1 | -4% [at 8 µM] (inactive) |
| C[C@H](CO)N1C[C@H](C)[C@H](CN(C)CC2CCCCC2)OCCCC[C@H](C)Oc2ccc(NS(=O)(=O)c3ccc(Cl)cc3)cc2C1=O | 23% [at 8 µM] (inactive) |
| COc1ccc(S(=O)(=O)Nc2ccc3c(c2)CC(=O)N([C@@H](C)CO)C[C@H](C)[C@@H](CN(C)CC2CCCCC2)O3)cc1 | 52.7% (inactive) |
| C[C@@H]1CN([C@H](C)CO)C(=O)Cc2cc(NS(=O)(=O)c3ccccc3)ccc2O[C@@H]1CN(C)Cc1ccc(Cl)c(Cl)c1 | 30.5% [at 35 µM] (inactive) |
| C[C@H]1CN([C@@H](C)CO)C(=O)Cc2cc(NS(=O)(=O)c3ccccc3)ccc2O[C@@H]1CN(C)Cc1ccc(Cl)c(Cl)c1 | 49.4% (inactive) |
| Cc1ccc(S(=O)(=O)Nc2ccc3c(c2)C(=O)N([C@@H](C)CO)C[C@H](C)[C@@H](CN(C)Cc2ccc(C(F)(F)F)cc2)OCCCC[C@@H](C)O3)cc1 | 32.7% [at 8 µM] (inactive) |
| C[C@@H]1CN([C@@H](C)CO)C(=O)Cc2cc(NS(C)(=O)=O)ccc2O[C@H]1CN(C)CC1CCCCC1 | 14.3% (inactive) |
| C[C@@H]1CCCCO[C@H](CN(C)Cc2ccc(C(F)(F)F)cc2)[C@@H](C)CN([C@@H](C)CO)C(=O)c2cc(NS(=O)(=O)c3ccc(Cl)cc3)ccc2O1 | 24% [at 8 µM] (inactive) |
